Measurements from PubChem BioAssay AID1159580 (chemical genetic matrix, 2015).
The whole screen tested about 5,500 compounds, of which about 2,000 (36%) were called active. Not shown: some 18% with an inconclusive outcome. No stated cut-off is given here; in the data, active means normalized growth mostly below about 0.91 (no sharp cut-off); inconclusive means no clear call, values can overlap the other calls; inactive means mostly above about 0.92. Some of the results follow.

Experiment: chemical genetic growth profiling, strain panel (AID 1159580);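 further: tested at 20 µM; growth read once vehicle control cultures reached saturation at 30 °C; 1 = growth at the plate median or of vehicle wells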
Conditions: S. cerevisiae deletion strains, growth OD

Measured: normalized growth

COc1cc2oc3cc(OC)c(OC)c(CC=C(C)C)c3c(=O)c2c(OC)c1CC=C(C)C
inactive: locus YHR030C, strain SLT2, stronger effect = lower value 0.934 | locus YHR079C, strain IRE1, stronger effect = lower value 0.927 | locus YJL095W, strain BCK1, stronger effect = lower value 0.918 | locus YJR066W, strain TOR1, stronger effect = lower value 0.885 | locus YLR113W, strain HOG1, stronger effect = lower value 0.895 | locus YNL183C, strain NPR1, stronger effect = lower value 0.862 | locus YOR231W, strain MKK1, stronger effect = lower value 0.905 | locus YPL256C, strain CLN2, stronger effect = lower value 0.955
